# According to PubChem BioAssay (NCI):
# Compounds without any hit were thinned out: in the full panel of roughly 83,000, 20% have a hit.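 The endpoint reported here, percent growth, reads 100 for growth as untreated, 0 for no net growth and -100 for all cells dead.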 Unmarked numbers belong to inactive results. Activity calls are given as the source filed them. The calls were made as follows: active = growth percent below 10; inactive = the rest.
# Legend:
# Assay in all cases: NCI-60 one-dose screen, 48 h (100 = growth as untreated, 0 = no growth, -100 = all killed)
# EKVX NSCLC = conditions: 10 µM unless noted
# UO-31 renal = conditions: 10 µM unless noted
# TK-10 renal = conditions: 10 µM unless noted
# ACHN renal = conditions: 10 µM unless noted
# CAKI-1 renal = conditions: 10 µM unless noted
# A498 renal = conditions: 10 µM unless noted
# CCRF-CEM leukemia = conditions: 10 µM unless noted
# MOLT-4 leukemia = conditions: 10 µM unless noted
# SR leukemia = conditions: 10 µM unless noted
# RPMI-8226 leukemia = conditions: 10 µM unless noted
# OVCAR-8 ovarian = conditions: 10 µM unless noted
# OVCAR-4 ovarian = conditions: 10 µM
# SK-OV-3 ovarian = conditions: 10 µM unless noted
# IGROV1 ovarian = conditions: 10 µM unless noted
# OVCAR-3 ovarian = conditions: 10 µM unless noted
# HS 578T breast = conditions: 10 µM unless noted
# NCI/ADR-RES ovarian = conditions: 10 µM unless noted
# SN12C renal = conditions: 10 µM unless noted
# OVCAR-5 ovarian = conditions: 10 µM unless noted
SMILES,growth (EKVX NSCLC),growth (UO-31 renal),growth (TK-10 renal),growth (ACHN renal),growth (CAKI-1 renal),growth (A498 renal),growth (CCRF-CEM leukemia),growth (MOLT-4 leukemia),growth (SR leukemia),growth (RPMI-8226 leukemia),growth (OVCAR-8 ovarian),growth (OVCAR-4 ovarian),growth (SK-OV-3 ovarian),growth (IGROV1 ovarian),growth (OVCAR-3 ovarian),growth (HS 578T breast),growth (NCI/ADR-RES ovarian),growth (SN12C renal),growth (OVCAR-5 ovarian)
COc1ccccc1S(=O)Nc1ccccc1 (centres undefined),106%,85.9%,101%,107%,98.2%,82.9%,93.6%,103%,82.7%,99.9%,94.2%,110%,105%,107%,107%,82%,105%,,
CSc1nc2sc3cc(Cl)c(Cl)cc3n2c(=N)c1C#N,80.1%,69.3%,121%,117%,87.9%,116%,107%,95.5%,106%,112%,91.4%,97.5%,89.3%,,110%,91.9%,101%,98.4%,123%
Nc1ccc2c(c1)Cc1cc(NC(=O)C(F)(F)F)ccc1-2,79.9%,75.7%,106%,104%,96.3%,84.6%,86.3%,109%,101%,88.3%,102%,109%,89.8%,114%,99.5%,119%,104%,97.6%,114%
CC(C)=CCC[C@](C)(O)[C@H]1CC[C@]2(C)[C@@H]1CC[C@@H]1[C@@]3(C)CC/C(=N/O)C(C)(C)[C@@H]3CC[C@]12C,2.6% [100 µM] (active),-17.7% [100 µM] (active),-39.1% [100 µM] (active),-72% [100 µM] (active),-58.4% [100 µM] (active),-15.7% [100 µM] (active),23.1% [100 µM],2.24% [100 µM] (active),12.5% [100 µM],-2.67% [100 µM] (active),-69.7% [100 µM] (active),,12.4% [100 µM],-66.5% [100 µM] (active),-42.3% [100 µM] (active),-13% [100 µM] (active),-10.9% [100 µM] (active),-42.4% [100 µM] (active),2.17% [100 µM] (active)
NC(=S)Cc1ccccc1,97.9%,84.4%,94.3%,98.1%,89.1%,73.6%,105%,103%,97.9%,99.2%,103%,97%,103%,107%,,102%,105%,94.7%,100%
CCOC(CNC(=O)c1cccc([N+](=O)[O-])c1)OCC,97.4%,81.8%,82.8%,108%,89.9%,84.5%,111%,100%,95.4%,141%,95.3%,109%,108%,,96.5%,,97.9%,92.7%,101%
CCOC(=O)c1nn(C2CCCCO2)c2ccc(NC(=O)Cn3nnc4ccccc43)cc12 (centres undefined),98.1%,82.6%,117%,98.6%,97.6%,85.8%,117%,,97.6%,107%,101%,104%,,103%,110%,99.4%,104%,97.6%,97.7%
